These results are taken from paper PMC4336329 (PLoS ONE, 2015).

The structures appear in SMILES notation. In all, about 310,000 compounds went through this assay and about 14,000 (4.5%) showed an effect of 50% or more. The effect is printed as a negative number. The entries come from a sample that favours strong results as a whole.
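Note: peak tail current of the secondary pulse compared with the same well before compound.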

In the assay the target is human ether-à-go-go-related gene (hERG) potassium channel (human, UniProt Q12809). Nature of the assay: primary screen, population patch clamp on CHO cells stably expressing hERG; higher = less effect of the substance.
Sequence of human ether-à-go-go-related gene (hERG) potassium channel (Q12809 whole entry, looked up): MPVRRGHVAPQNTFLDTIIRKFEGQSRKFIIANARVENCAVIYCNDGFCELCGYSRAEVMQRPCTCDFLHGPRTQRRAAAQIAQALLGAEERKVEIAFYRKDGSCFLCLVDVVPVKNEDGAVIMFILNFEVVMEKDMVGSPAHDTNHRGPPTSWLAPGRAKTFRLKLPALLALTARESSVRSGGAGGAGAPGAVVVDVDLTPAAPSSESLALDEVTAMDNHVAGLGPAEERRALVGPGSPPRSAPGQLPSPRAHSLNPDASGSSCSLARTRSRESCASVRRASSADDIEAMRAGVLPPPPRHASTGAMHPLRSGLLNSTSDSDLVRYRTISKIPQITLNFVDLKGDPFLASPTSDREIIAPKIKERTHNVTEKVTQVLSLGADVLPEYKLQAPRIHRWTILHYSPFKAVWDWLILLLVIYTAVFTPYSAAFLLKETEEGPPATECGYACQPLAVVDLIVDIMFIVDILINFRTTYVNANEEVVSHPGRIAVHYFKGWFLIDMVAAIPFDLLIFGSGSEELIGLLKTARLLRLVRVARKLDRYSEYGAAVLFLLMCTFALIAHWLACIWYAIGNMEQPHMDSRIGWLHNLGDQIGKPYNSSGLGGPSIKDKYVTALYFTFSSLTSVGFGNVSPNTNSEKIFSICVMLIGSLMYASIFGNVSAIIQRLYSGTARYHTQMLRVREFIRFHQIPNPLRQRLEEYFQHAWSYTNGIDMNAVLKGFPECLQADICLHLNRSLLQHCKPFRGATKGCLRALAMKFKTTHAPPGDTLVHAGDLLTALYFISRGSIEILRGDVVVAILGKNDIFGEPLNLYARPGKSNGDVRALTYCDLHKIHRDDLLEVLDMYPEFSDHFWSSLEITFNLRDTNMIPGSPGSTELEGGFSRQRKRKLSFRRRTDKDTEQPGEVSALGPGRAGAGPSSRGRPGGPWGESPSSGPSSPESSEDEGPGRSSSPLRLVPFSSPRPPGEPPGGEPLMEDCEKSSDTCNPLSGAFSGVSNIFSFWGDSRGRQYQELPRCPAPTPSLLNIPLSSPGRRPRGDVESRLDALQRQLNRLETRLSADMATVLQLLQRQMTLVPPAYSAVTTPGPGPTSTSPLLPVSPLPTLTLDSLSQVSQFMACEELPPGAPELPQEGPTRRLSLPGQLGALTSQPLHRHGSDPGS
With `CCCNC(=O)c1c(N)n(-c2cccc(OC)c2)c2nc3ccccc3nc12`, the “hERG current change (%, negative = inhibition) at 10uM” value came to -5.21%.
Regarding `O=C(Nc1ccccc1N1CCCC1)C1CC(=O)N(Cc2ccccc2)C1` (centres unmarked), the “hERG current change (%, negative = inhibition) at 10uM” value is given as -44.4%.
The figure for `O=C(O)c1cc2c(cc1NC(=O)c1c(F)cccc1Cl)OCCCO2` is 5.08%; for `c1ccc(CSc2nnc3ccc(-c4ccncc4)nn23)nc1` it is 7.44%; for `COc1ccc(CN2CCN(Cc3ccco3)CC2)c(OC)c1.O=C(O)C(=O)O` it is -46.4%.
Next, `CCOCCN1CCN(c2c(CC)c(C)nc3cc(-c4cc(OC)cc(OC)c4)nn23)CC1`: -72.4%.
As for `Cc1oc(-c2cccc(Cl)c2)nc1CN1CCC(C(=O)N2CCN(c3ccccc3F)CC2)CC1`, the “hERG current change (%, negative = inhibition) at 10uM” value was -69.1%.
The figure for `Cc1c(Nc2nc3ccccc3nc2NS(=O)(=O)c2cccs2)c(=O)n(-c2ccccc2)n1C` is 1.13%; for `Cc1ccc(CN2CCN(Cc3cccn3-c3nccs3)CC2CCO)cc1` (centres unmarked) it is -77.3%; for `O=C(/C=C/c1ccc(OCc2c(F)cccc2Cl)cc1)N1CCOCC1` it is -30.1%.
Next, `CN(C(=O)c1ccc(OC2CCN(CCc3ccccc3)CC2)cc1)C1CCCCC1`: -63.5%; `COc1ccccc1-c1coc2c(CN3CCOCC3)c(O)ccc2c1=O`: 8.17%.
As to `COc1ccccc1C(=O)Nc1ccnn1C1CCN(CC2CC=CCC2)CC1` (centres unmarked), the “hERG current change (%, negative = inhibition) at 10uM” value is reported as -82.3%.
The figure for `O=C(O)CCC(=O)N1CCN(Cc2ccc3c(c2)OCO3)CC1` is 11.6%; for `CC(=O)c1cccc(N/C=C\c2nnnn2-c2ccc(F)cc2)c1` it is 0.338%; for `CC(C)(C)NC(=O)CCCSc1nc2ccccc2s1` it is -24.4%.
Next, `CCN(CC)CCC(c1ccc2c(c1)OCO2)c1c(O)cc(OC)cc1OC` (centres unmarked): -73.4%; `Oc1ccc(N2CCN(c3ncnc4sc5c(c34)CCC5)CC2)cc1`: -7.35%; `O=C1CSC(c2ccccc2)N1CC(O)c1ccc([N+](=O)[O-])cc1` (centres unmarked): -12.1%.
The figure for `CC1CCc2c(sc3ncnc(N4CCOCC4)c23)C1` (centres unmarked) is -16.6%; for `COC(=O)C1=C(C(=O)OC)[C@@H]2N(Cc3ccccc3)c3ccccc3[C@@]23C[C@@H](C(=O)OC)N(C(=O)NC(C)(C)C)C3=N1` it is -11.7%; for `COC(=O)c1[nH]c2ccc(Br)cc2c1NC(=O)CN1CCCCC1CCO` (centres unmarked) it is -2.6%.
As for `Cc1nc(COC(=O)c2c(C)nn(-c3ccccc3)c2C)cs1`, the “hERG current change (%, negative = inhibition) at 10uM” value is -2.05%.
For the compound `O=C(O)C(=O)O.O=C(c1cccc(F)c1)N1CCN(Cc2c[nH]c3ccccc23)CC1`, the “hERG current change (%, negative = inhibition) at 10uM” value is on record as -9.05%.
Next, `COc1ccccc1N=Nc1c(C)noc1C`: 10.6%; `CCN(CC(=O)NCc1ccc(F)cc1)C(=O)CN1CCN(c2ccc(OC)cc2)CC1.O=C(O)C(=O)O`: -61.9%; `OCC1(CCOc2ccccc2)CCN(Cc2ccc3cccc(F)c3n2)CC1`: -83%.
For `CN(Cc1ncc[nH]1)Cc1cn(-c2ccccc2)nc1-c1ccc2c(c1)OCO2`, the “hERG current change (%, negative = inhibition) at 10uM” value is recorded as -60.1%.
The figure for `CCOC(=O)N1CCN(C(=O)/C(=C/c2ccccc2OC)NC(=O)c2ccccc2)CC1` is -37.9%; for `COCCNC(=O)c1cccc(OC2CCN(Cc3ccccc3C)CC2)c1` it is 6.34%; for `Cn1ccnc1SCC(=O)c1cccc(C(F)(F)F)c1` it is -27.8%.
Next, `O=[N+]([O-])c1ccc(OCC(O)CNCCNc2nccc(C(F)(F)F)n2)cc1` (centres unmarked): -79.2%; `CCCNCc1cc(OC)c(OCC(=O)NCCc2ccccc2)cc1Br`: -38.1%; `CCn1c(/C=C/N(C(C)=O)c2ccccc2)[n+](CC)c2ccc(Cl)cc21.[I-]`: 2.3%.
The figure for `O=C(c1cc2ncccn2n1)N1CCc2c([nH]c3ccccc23)C1c1ccccc1F` (centres unmarked) is -5.11%.
`COc1ccc(NC(=O)Cn2nnc(-c3ccccc3NC(=O)c3ccco3)n2)cc1`: the “hERG current change (%, negative = inhibition) at 10uM” value was -12.8%.
The figure for `O=C(NCCSCc1ccccc1)c1ccc(C2SCC(=O)N2Cc2ccccc2)cc1` (centres unmarked) is -8.07%; for `COc1ccc(NC(=O)NCCCN2CCN(c3cc(C)ccc3C)CC2)cc1` it is -92.2%; for `S=C(Nc1ccccc1)Nc1ccc2cn[nH]c2c1` it is -14.5%.
For `CCn1c(=O)c(C(=O)NCCCO)c(O)c2ccccc21`, the “hERG current change (%, negative = inhibition) at 10uM” value is 10.1%.
The figure for `O=C(C1CCCCC1)N1CC(=O)N2CCc3ccccc3C2C1` (centres unmarked) is 10.2%; for `COc1ccc(N2CCN(CC(=O)NCc3ccccc3)CC2)cc1` it is 0.922%.
Consider `CCC1CCCCN1CCCNC(=O)c1ccc2c(c1)c(C)c(C)n2C` (centres unmarked), for which the “hERG current change (%, negative = inhibition) at 10uM” value is -35%.
Next, `N#Cc1ccc(C(=O)NC2CCCc3ccccc32)cc1` (centres unmarked): -52.8%.
The figure for `Cn1c(=O)c2c(nc(SCCN3CCOCC3)n2C)n(C)c1=O` is 16.9%; for `O=C(CN1CCN(Cc2ccc(Cl)cc2)C1=O)NCCN1CCCC1` it is 1.66%.
Next, `Cn1c(SCc2nc3ccccc3c(=O)[nH]2)nc2ccccc21`: 0.933%.
For `Cc1ccc(CN2C3CCCC2CC(NC(=S)NCc2ccccc2)C3)cc1` (centres unmarked), the “hERG current change (%, negative = inhibition) at 10uM” value is -72.4%.
Regarding `CC1=CN2CC(O)CN=C2C=C1.Cl` (centres unmarked), the “hERG current change (%, negative = inhibition) at 10uM” value is listed as -1.57%.
Turning to `CCOc1ccc2oc(C(=O)NCC(C)(C)CN(C)C)c(C)c2c1.Cl`, the “hERG current change (%, negative = inhibition) at 10uM” value is reported as -54.5%.
Next, `CCN1CCN(c2oc(-c3ccco3)nc2C#N)CC1`: -24.1%; `CC(C)(C)c1cc(C(=O)NCCCn2ccnc2)cc(C(C)(C)C)c1.Cl`: 13.1%.
Consider `CCC1(O)CC(C(=O)OC)=NN1C(=O)c1ccccc1` (centres unmarked), for which the “hERG current change (%, negative = inhibition) at 10uM” value was 7.94%.
The figure for `O=C(CSc1nc2ccc([N+](=O)[O-])cc2[nH]1)c1ccc(Cl)cc1` is 12.1%.
Next, `CCCN(CCC)Cc1cc2ccccc2c2c1COC2`: -29%; `O=C(/C=C/c1ccc(Cl)cc1)NCCN1CCOCC1`: -24%.
Turning to `O=C(NC1CCN(Cc2ccccc2)CC1)C1CCN(S(=O)(=O)c2cccc([N+](=O)[O-])c2)CC1`, the “hERG current change (%, negative = inhibition) at 10uM” value came out at -8.03%.
Regarding `Cc1cc(S(=O)(=O)NCC(c2ccc3c(c2)OCO3)N2CCOCC2)ccc1F` (centres unmarked), the “hERG current change (%, negative = inhibition) at 10uM” value is on record as -20.7%.
Next, `Cc1ccccc1OCC(=O)OCC(=O)NCc1cccs1`: 1.72%; `CCOC(=O)N1CCN(Cc2nc3cc(NC(=O)C(C)C)ccc3n2CC)CC1`: 14.3%; `O=C(Cn1c(CO)nc2ccccc21)NCCc1ccccc1`: -3.08%.
As to `Cc1ccccc1C(=O)NC(=S)NCc1cccnc1`, the “hERG current change (%, negative = inhibition) at 10uM” value amounted to 31.9%.
The figure for `Cc1cccc(NC(=O)CSCC(=O)N2CCN(C(=O)c3ccco3)CC2)c1` is -30.5%; for `Cc1ccccc1C(=O)N1CCC(C(=O)Nc2nc3ccc(F)cc3s2)CC1` it is -42.8%.
The figure for `COC(=O)c1cn(NC(=O)C2CCC(C(C)(C)C)CC2)c(=O)c2ccccc12` (centres unmarked) is 13.7%.
For the compound `Cc1nn(CC(=O)NCCCN2CC(C)CC(C)C2)c(=O)c2cccn12` (centres unmarked), the “hERG current change (%, negative = inhibition) at 10uM” value was 12.9%.
Take `CS(=O)(=O)N(CC(O)CON=C1c2ccccc2-c2ccccc21)c1ccc(F)cc1` (centres unmarked): the “hERG current change (%, negative = inhibition) at 10uM” value was 8.83%.
`CCOC(=O)c1nn(-c2ccccc2)c2nnc(Cc3ccc(Cl)cc3)c(=O)n12`: the “hERG current change (%, negative = inhibition) at 10uM” value is recorded as 3.57%.
In the case of `O=C(CSc1nnc(-c2ccccc2)o1)NC1CCCCC1`, the “hERG current change (%, negative = inhibition) at 10uM” value is on record as -16.6%.
The figure for `C=CCc1cc(OC)ccc1OCCN1CC(C)OC(C)C1.O=C(O)C(=O)O` (centres unmarked) is -9.85%; for `COc1ccc(OC)c(CNc2nc3ccccc3n2CCN2CCCCC2)c1` it is -72.4%; for `Cc1ccc(NC(=S)N(CCCN2CCCC2)Cc2cccn2Cc2ccc(Cl)cc2)cc1` it is -22.9%.
As to `CC(NC(=O)CSc1nc2ccc(N)cc2s1)c1ccccc1` (centres unmarked), the “hERG current change (%, negative = inhibition) at 10uM” value is on record as 32%.
Next, `Cc1cc(=O)oc2cc(OC(C)C(=O)NCCCn3ccnc3)ccc12` (centres unmarked): 9.44%; `Cc1c(Cl)c([N+](=O)[O-])nn1Cc1ccc(C(=O)N/N=C\c2cccc(Br)c2)o1`: -38.7%.
With `O=C(NCc1ccccc1)N1CCC(Cc2ccccc2)CC1`, the “hERG current change (%, negative = inhibition) at 10uM” value was 10.5%.
On to `COc1cc(NC(=O)CN2CCN(Cc3ccc4c(c3)OCO4)CC2)cc(OC)c1.O=C(O)C(=O)O`, for which the “hERG current change (%, negative = inhibition) at 10uM” value is -47%.
As for `O=C(NC1CCCc2ccccc21)c1cncc(Br)c1` (centres unmarked), the “hERG current change (%, negative = inhibition) at 10uM” value is 8.69%.
Turning to `COc1ccc(OCC(=O)N2CCC(Cc3ccccc3)CC2)cc1`, the “hERG current change (%, negative = inhibition) at 10uM” value is -36%.
The figure for `O=C(NCc1cccnc1)/C(=C/c1ccc(-c2cccc(C(F)(F)F)c2)o1)NC(=O)c1ccccc1` is -74.1%.
